The sequences below were run against ZFP62 (assay: pooled miR-30 sensor sort-seq; sequence = guide strand). Conditions: shRNA.
In the case of TTCTGCTTGAGAAAAAAGCTTT, the sensor-assay potency score (higher = more potent) is reported as -0.449. Sequence TTTGCCACAGACATCACACTTG has a sensor-assay potency score (higher = more potent) of 0.373. For TAGAGCGTGAGATATAGGCTTT, the sensor-assay potency score (higher = more potent) was -0.26. For TATGTAATTTCTTAACAGCATT, the sensor-assay potency score (higher = more potent) was -1.56. Work on TTTTCTGCTGTAGACTAGGGTA yielded a sensor-assay potency score (higher = more potent) of -0.796. TTTCTCTCTAGTGTGGACCCTT showed a sensor-assay potency score (higher = more potent) of -0.0465. With TTTTATGTTGAACAAGGCGGGA the sensor-assay potency score (higher = more potent) was -0.995. TTTATGTTGAACAAGGCGGGAA was tested, and the sensor-assay potency score (higher = more potent) was 0.133. In the case of TTATATTTGAAGGATTTCCCAC, the sensor-assay potency score (higher = more potent) is reported as -0.915.

What follows are sequences tested against ZFR2 in the same assay as above. Conditions: shRNA.
Sequence TAGCTTGGTGCCGTGTAGGCGG has a sensor-assay potency score (higher = more potent) of -0.795. With TAGTGAAGCTGGAGCTGCCTGG the sensor-assay potency score (higher = more potent) was -0.835. Work on TATGGTGACCTGCATCCTGGGC yielded a sensor-assay potency score (higher = more potent) of -0.904. TGCAGCTTGAAGACCTTCTGGT gave a sensor-assay potency score (higher = more potent) of 0.0557. TTAAGGTCGTTGAAACTGCACT showed a sensor-assay potency score (higher = more potent) of -0.864. With TCATCCTCGGTCACCATCTGGA the sensor-assay potency score (higher = more potent) was -0.791. For TGTCGCAGTAGTGAAGCTGGAG, the sensor-assay potency score (higher = more potent) was -0.148. With TTGGGTCTCGGCAGCTTGCTGG the sensor-assay potency score (higher = more potent) was -0.733. For TTCGTCGCTGAACACCTCCTCC, the sensor-assay potency score (higher = more potent) was -0.823. Sequence TTTCTTCCGGTACTGCAGCCGG has a sensor-assay potency score (higher = more potent) of -0.948. TCCGTAGCTGTAACTGTCCTGG gave a sensor-assay potency score (higher = more potent) of -0.711. TCTGTCTGGTCTCTCTCGCAGG gave a sensor-assay potency score (higher = more potent) of -0.775.

What follows are sequences tested against ZFR in the same assay as above. Conditions: shRNA.
TTTCTCTACTAGTAACTCCATA showed a sensor-assay potency score (higher = more potent) of -1.22. Work on TTTTTCATTACATCACTGCTAG yielded a sensor-assay potency score (higher = more potent) of 0.0706. TAGAACTTTGTGTATCTGGCGG showed a sensor-assay potency score (higher = more potent) of -0.255. TATAACCATAGTCAGTTGCTGT showed a sensor-assay potency score (higher = more potent) of -0.854. With TTGACATTTCTATCTCCTCGGA the sensor-assay potency score (higher = more potent) was -0.27. With TCTTCTTCTCGTCTTCGCCAGT the sensor-assay potency score (higher = more potent) was -1.15. TAGTTTTGTGTAGTAGCTGGGG showed a sensor-assay potency score (higher = more potent) of 0.0406. For TTATATTGAAGTCTGTGTCTTC, the sensor-assay potency score (higher = more potent) was 0.707. TTGTGTGTAACTTAACCACTTT was tested, and the sensor-assay potency score (higher = more potent) was -0.519. TATAACAGCAAGCTGTTTGGGT showed a sensor-assay potency score (higher = more potent) of 0.358. TTACATATGAGTATGAATCCTG showed a sensor-assay potency score (higher = more potent) of 0.475. TTGTGTAGGAGACATAAGCAGG showed a sensor-assay potency score (higher = more potent) of -0.979.

The sequences below were run against ZHX1 in the same assay as above. Conditions: shRNA.
TTCTTCTTCTCTGTAAACCAAG gave a sensor-assay potency score (higher = more potent) of -1.18. Work on TAACTATGTCTGTTCTAGCAAG yielded a sensor-assay potency score (higher = more potent) of -1.35. Sequence TTTACTGATAGATATTCCCGAA has a sensor-assay potency score (higher = more potent) of -0.468. Work on TTTCTCTTTAAACTTTTGGGGA yielded a sensor-assay potency score (higher = more potent) of -0.716. Sequence TAAATTAGTATGAACTTTCAGT has a sensor-assay potency score (higher = more potent) of -0.00447. Sequence TTATGATGAACTGCAATCCGTT has a sensor-assay potency score (higher = more potent) of -0.993. With TAGACATACAGTATTAAACTGG the sensor-assay potency score (higher = more potent) was -0.456.

Reference: the OligoGym collection
